# Measured values taken from PubChem BioAssay.
# “And” between values parts separate entries of the source, which are not always exact repeats. Equal entries are not always repeated. Records with an inconclusive call do not appear. For part of these data: Results with a measured potency or affinity are listed apart. The source made the active and inactive calls. Rule as the data show it, unless noted: active = inhibition above about 80%; inactive = the rest.
# Tests used:
# [1] = restoration of touch response, mutant HTT neurons – whole organism, C. elegans mechanosensory neurons, N-terminal huntingtin (AID 1599); conditions: C. elegans polyQ-huntingtin mechanosensory neurons, stronger effect = higher value
# [2] = GFP-Q80 aggregate reduction, neuronal-like cells, cell-based, NGF-treated PC12, GFPQ80 (AID 1614); conditions: PC12 NGF-treated GFP-polyQ80 inclusion reduction;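 also: lower means fewer inclusions and 0 means no inclusions at all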
# [3] = 75Q-TubH aggregate inhibition, S. cerevisiae, yeast (AID 1616); conditions: S. cerevisiae 75Q-TubH polyglutamine aggregation suppression; stronger effect = higher value
# [4] = viability loss in pontine glioma line – cell-based, SU-DIPG-XVII, MIPE5.0, CellTiter-Glo, qHTS, dose response (AID 1347060; cut-off not given, nearly all actives have AC50 up to about 26 µM;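 as to AC50: cells exposed to compound for 48 hours before viability readout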); conditions: CellTiter-Glo ATP luminescence
# [5] = viability loss in pontine glioma line – cell-based, SU-DIPG-XIII, MIPE4.0, CellTiter-Glo, qHTS, dose response (AID 1347061; cut-off not given, nearly all actives have AC50 up to about 37 µM;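 also: cells exposed to compound for 48 hours before readout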); conditions: CellTiter-Glo ATP luminescence
# [6] = viability loss in pontine glioma line – cell-based, JHH-DIPG-1, MIPE4.0, CellTiter-Glo, qHTS, dose response (AID 1347062; cut-off not given, nearly all actives have AC50 up to about 27 µM;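 as to AC50: cells exposed to compound for two days before readout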); conditions: JHH-DIPG-1 viability, CellTiter-Glo ATP luminescence
# [7] = viability loss in pontine glioma line – cell-based, SU-DIPG-IV, MIPE4.0, CellTiter-Glo, qHTS, dose response (AID 1347063; cut-off not given, nearly all actives have AC50 up to about 30 µM;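 also: compound exposure lasted 48 hours before the viability readout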); conditions: CellTiter-Glo ATP luminescence
# [8] = viability loss in pontine glioma line – cell-based, SU-DIPG-XXV, MIPE5.0, CellTiter-Glo, qHTS, dose response (AID 1347065; cut-off not given, nearly all actives have AC50 up to about 26 µM;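 also: cells exposed to compound for 48 hours before ATP readout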); conditions: CellTiter-Glo ATP luminescence
# [9] = growth inhibition of DIPG cells – cell-based, MIPE4.0 library, CellTiter-Glo luminescence, qHTS (AID 1347066; cut-off not given, nearly all actives have AC50 up to about 30 µM;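 also: cells exposed to compound for 48 hours before readout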); conditions: SU-DIPG-VI viability, CellTiter-Glo ATP luminescence
# [10] = JHH-DIPG-1 glioma cell viability, MIPE5.0 library, CellTiter-Glo luminescence, qHTS (AID 1347067; cut-off not given, nearly all actives have AC50 up to about 26 µM;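 also: cells exposed to compound for 48 hours before readout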); conditions: JHH-DIPG-1 glioma viability, CellTiter-Glo ATP luminescence
# [11] = growth inhibition of DIPG cells – cell-based, MIPE5.0 library, qHTS (AID 1347068; cut-off not given, nearly all actives have IC50 up to about 30 µM); conditions: SU-DIPG-XXV viability
# [12] = growth inhibition, single agents and combos, LFS_MB_1R, cell-based, cisplatin or BGB combos, synergistic combos for chromothripsis tumors (AID 1671452); conditions: LFS_MB_1R medulloblastoma cells, stronger effect = higher value;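 also: cells exposed for 96 hours before readout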
# [13] = growth inhibition, MDA-MB-436, cell-based, BGB or cisplatin combos, synergistic combos for chromothripsis tumors (AID 1671458; call rule not given here;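 also: cells exposed for 96 hours; 0% = vehicle DMSO and 100% = killing by high DMSO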); conditions: MDA-MB-436 breast carcinoma growth inhibition, drug combinations, stronger effect = higher value
# [14] = BT084 cell growth, single and combined drugs, ICGC_MB145, cisplatin and BGB IC40 combos (AID 1671461); conditions: BT084 medulloblastoma cells, drug combinations, stronger effect = higher value;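 also: cells exposed to drugs for 96 hours; 0% = vehicle DMSO and 100% = high DMSO full killing control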
# [15] = RCMB18 cell growth, single agent and combined, cisplatin and BGB IC40 combos (AID 1671462); conditions: RCMB18 medulloblastoma cells, stronger effect = higher value;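 also: cells exposed to compound for four days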
# [16] = CRL1545 cell growth, single agent and combined, cisplatin and BGB IC20 combos (AID 1671464); conditions: CRL1545 osteosarcoma cells, stronger effect = higher value;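 also: cells exposed to compound for 96 hours before readout; 0% = vehicle DMSO and 100% = high DMSO killing control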
# [17] = compounds altering viability of human ES cells (AID 493140; call rule not given here;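 also: cells exposed to compounds for four days before counting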); conditions: human embryonic stem cell survival screen; stronger effect = higher value
# [18] = tested on: Hepatitis C virus NS3 helicase; assay: blockers of NS3h binding to ssDNA – biochemical, fluorescence polarization, LOPAC1280 library, primary screen (AID 687035; in the data active = inhibition above about 37%); conditions: Purified HCV NS3 helicase, Cy5-dT15 ssDNA binding fluorescence polarization; stronger effect = higher value; concentration not given here
# [19] = compounds altering Cy5-DNA-NS3h complex signal – biochemical, LOPAC1280, artefact control for HCV NS3 helicase inhibitor project (AID 687037; call rule not given here); conditions: Cy5-DNA-NS3h complex fluorescence interference counterscreen
# [20] = blockers of cellular phospholipid synthesis – cell-based, LOPAC library, screen 4, primary screen (AID 1347384; call rule not given here); conditions: animal cells, phospholipid biosynthesis inhibition screen; at 10 µM
# [21] = measured here: combination with BGB IC40, at 0.05 µM
# [22] = measured here: combination with cisplatin, at 0.5 µM
# [23] = measured here: combination with cisplatin, at 5 µM
# [24] = measured here: BGB combination, at 0.5 µM
# [25] = measured here: BGB combination, at 5 µM
# [26] = measured here: cisplatin combination, at 0.5 µM
# [27] = measured here: cisplatin combination, at 5 µM
# [28] = cisplatin combination, at 0.5 µM
# [29] = measured here: BGB IC40 combination 0.05 uM, at 0.05 µM
# [30] = measured here: BGB IC40 combination, at 0.05 µM
# [31] = measured here: with BGB IC20 combination, at 0.5 µM
# [32] = measured here: with cisplatin IC20 combination, at 0.5 µM
smiles,measurement,setting,value
CS(=O)(=O)OCCCCOS(C)(=O)=O,rescue above control,[1],-1.18
same,inclusion score,[2],2
same,aggregation suppression score,[3],1.4
same,outcome,[4],inactive
same,outcome,[5],inactive
same,outcome,[6],inactive
same,outcome,[7],inactive
same,outcome,[8],inactive
same,outcome,[9],inactive
same,outcome,[10],inactive
same,outcome,[11],inactive
same,inhibition,[12]; at 0.5 µM,-13.7% (inactive) and -24.5% (inactive)
same,inhibition,[12]; [21],-7.13% and -11.8%
same,inhibition,[12]; [22],-41.7% and -21.3%
same,inhibition,[12]; [23],-51.5% and 4.47%
same,inhibition,[13]; at 0.5 µM,-11.8% (inactive) and -10.9% (inactive)
same,inhibition,[13]; [24],-20.7% and -8.16%
same,inhibition,[13]; [25],10.5% and 6.58%
same,inhibition,[13]; [26],-15.8% and -27%
same,inhibition,[13]; [27],-17.4% and 2.99%
same,inhibition,[14]; at 0.5 µM,3.5% (inactive) and 8.55% (inactive)
same,inhibition,[14]; [28],-11.9% and 10.4%
same,inhibition,"[14]; cisplatin combination, at 5 µM",13.1% and -35.4%
same,inhibition,[14]; [29],-26.6% and 22.9%
same,inhibition,"[14]; single agent, at 5 µM",10.9% and -3.7%
same,inhibition,[15]; at 0.5 µM,-11.1% (inactive) and -2.44% (inactive)
same,inhibition,"[15]; cisplatin combo, at 5 µM",-65.6% and 7.8%
same,inhibition,[15]; [30],-1.43% and 7.53%
same,inhibition,[15]; [22],-15.9% and -14.5%
same,inhibition,"[15]; single agent, at 5 µM",-7.92% and -9.74%
same,inhibition,[16]; at 0.5 µM,-1.43% (inactive) and -28.8% (inactive)
same,inhibition,[16]; [31],-7.16% and 14.9%
same,inhibition,[16]; [32],-0.178% and -50.7%
same,inhibition,"[16]; single agent, at 0.05 µM",-16.2% and -23.2%
same,inhibition,"[16]; single agent, at 5 µM",-7.55% and 21.7%
S=c1nc[nH]c2nc[nH]c12,rescue above control,[1],-8.7
same,aggregation suppression score,[3],1.29
same,AC50,[4],1.18 µM (active)
same,outcome,[5],inactive
same,AC50,[6],935 nM (active)
same,outcome,[7],inactive
same,AC50,[8],5.25 µM (active)
same,inhibition,[12]; at 0.5 µM,-9.9% (inactive) and -33.2% (inactive) and -36.1% (inactive)
same,inhibition,[12]; [21],14.7% and -35.7% and -8.62%
same,inhibition,[12]; [22],-4.25% and -33.8% and -75.5%
same,inhibition,[12]; [23],-15.4% and -37% and -57.5%
same,inhibition,[13]; at 0.5 µM,-2.57% (inactive) and -1.27% (inactive) and 12.1% (inactive)
same,inhibition,[13]; [24],-26.2% and -7.09% and 10.3%
same,inhibition,[13]; [25],19.5% and 16% and 25.5%
same,inhibition,[13]; [26],-2.23% and -7.71% and 3.05%
same,inhibition,[13]; [27],44.5% and 28.1% and 46.1%
same,inhibition,[14]; at 0.5 µM,-23.3% (inactive) and -12% (inactive) and -13.4% (inactive)
same,inhibition,[14]; [28],-28% and -16.1% and -18.3%
same,inhibition,"[14]; cisplatin combination, at 5 µM",-59.7% and -17.4% and -65.5%
same,inhibition,[14]; [29],-9.27% and 73.7% and -6.21%
same,inhibition,"[14]; single agent, at 5 µM",-10.1% and 19.3% and -6.27%
same,inhibition,[15]; at 0.5 µM,0.61% (inactive) and -7.44% (inactive) and -22.1% (inactive)
same,inhibition,"[15]; cisplatin combo, at 5 µM",12.2% and -28% and -29.1%
same,inhibition,[15]; [30],0.705% and 3.13% and 5.02%
same,inhibition,[15]; [22],30% and -22% and -77.2%
same,inhibition,"[15]; single agent, at 5 µM",-40.6% and 41.7% and -25.7%
same,inhibition,[16]; at 0.5 µM,-26.3% (inactive) and -12.8% (inactive) and -43.8% (inactive)
same,inhibition,[16]; [31],-10.8% and -54.5% and -18%
same,inhibition,[16]; [32],-34% and 8.01% and -56.8%
same,inhibition,"[16]; single agent, at 0.05 µM",2.04% and -10.4% and -14.2%
same,inhibition,"[16]; single agent, at 5 µM",33.1% and 21.8% and 31.5%
CC(C[N+](C)(C)C)OC(N)=O (stereo not drawn),rescue above control,[1],20.6
same,inclusion score,[2],2
same,aggregation suppression score,[3],1.26
same,survival,[17],18.5 (inactive)
same,inhibition,[18],-2% (inactive)
same,fluorescence ratio (interference),[19],1 (inactive)
same,outcome,[4],inactive
same,outcome,[5],inactive
same,outcome,[6],inactive
same,outcome,[9],inactive
same,outcome,[10],inactive
same,outcome,[11],inactive
same,outcome,[20],inactive
CC(COc1ccccc1)N(CCCl)Cc1ccccc1 (stereo not drawn),rescue above control,[1],11.3
same,aggregation suppression score,[3],0.789
same,survival,[17],5.08 (inactive)
same,inhibition,[18],-1% (inactive)
same,fluorescence ratio (interference),[19],1 (inactive)
same,outcome,[4],inactive
same,outcome,[5],inactive
same,outcome,[6],inactive
same,outcome,[8],inactive
same,outcome,[9],inactive
same,outcome,[10],inactive
same,outcome,[11],inactive
CCCc1nc2c(C)cc(-c3nc4ccccc4n3C)cc2n1Cc1ccc(-c2ccccc2C(=O)O)cc1,outcome,[4],inactive
same,outcome,[5],inactive
same,outcome,[6],inactive
same,outcome,[7],inactive
same,outcome,[8],inactive
same,outcome,[9],inactive
same,outcome,[10],inactive
same,outcome,[11],inactive
CC1=C(/C=C/C(C)=C/C=C/C(C)=C/C(=O)O)C(C)(C)CCC1,rescue above control,[1],3.71
same,aggregation suppression score,[3],0.795
same,survival,[17],12.6 (inactive) and 136 (inactive)
same,inhibition,[18],-1% (inactive)
same,fluorescence ratio (interference),[19],0.9 (inactive)
same,outcome,[6],inactive
same,outcome,[10],inactive
same,outcome,[11],inactive
same,outcome,[20],inactive
